Reference: publication PMC11995724, “Antibiotic target discovery by integrated phenotypic and activity-based profiling of electrophilic fragments” (Cell chemical biology, 2025)
In all, about 3,200 compounds went through this assay and about 75 (2%) showed an effect of 50% or more. What follows is part of a selection rich in strong results, with near analogues and random picks from the rest.

test system: T1, S. aureus MSSA476; set-up: species or system S. aureus MSSA476 (TSB) or V. cholerae SAD30 (LB); 384-well bacterial growth screen at 25 uM, OD600 relative to DMSO control; conditions: relative growth, OD600, TSB; 25 µM; inhibitor
T1 construct: MSSA476

| Compound | % of control remaining [%] |
| --- | --- |
| N#CC(=Cc1ccc([N+](=O)[O-])o1)C(=O)NCc1ccco1 [8-I17, 2-cyano-N-[(furan-2-yl)methyl]-3-(5-nitrofuran-2-yl)prop-2-enamide] | -0.6639 |
| O=C(CCl)Nc1cccc(Oc2ccccc2)c1 [4-P19, 2-chloro-N-(3-phenoxyphenyl)acetamide] | 90.7099 |
| COc1ccc(-c2csc(NC(=O)CCl)n2)c(OC)c1 [4-F12, 2-chloro-N-[4-(2,4-dimethoxyphenyl)-1,3-thiazol-2-yl]acetamide] | 83.4683 |
| Cl.O=C(CCl)c1ccncc1 [10-M09, 2-chloro-1-(pyridin-4-yl)ethan-1-one hydrochloride] | 111.875 |
| COc1ccc(C2=NN(C(=O)CCl)C(c3ccc(F)cc3)C2)cc1 (centres unmarked) [4-M20, 2-chloro-1-[5-(4-fluorophenyl)-3-(4-methoxyphenyl)-4,5-dihydro-1H-pyrazol-1-yl]ethan-1-one] | 115.102 |
| CCOc1ccccc1NC(=O)C(C)Cl (stereo not drawn) [6-M10, 2-chloro-N-(2-ethoxyphenyl)propanamide] | 106.195 |
| CC(C)N(c1ccccc1)c1ccc(NC(=O)CCl)cc1 [6-I17, 2-chloro-N-{4-[phenyl(propan-2-yl)amino]phenyl}acetamide] | 116.78 |
| Cc1cc(C(=O)CCl)c(C)n1-c1ccc(C(F)(F)F)cc1 [10-J14, 2-chloro-1-{2,5-dimethyl-1-[4-(trifluoromethyl)phenyl]-1H-pyrrol-3-yl}ethan-1-one] | 0 |
| O=C1C=CC(=O)N1c1ccc2ccccc2c1 [10-D07, 1-(naphthalen-2-yl)-2,5-dihydro-1H-pyrrole-2,5-dione] | 3.125 |
| Cc1cc(C(=O)CCl)c(C)n1Cc1ccc(F)cc1 [10-N17, 2-chloro-1-{1-[(4-fluorophenyl)methyl]-2,5-dimethyl-1H-pyrrol-3-yl}ethan-1-one] | 4.6875 |
| CSc1cccc(-n2c(C)cc(C(=O)CCl)c2C)c1 [10-J16, 2-chloro-1-{2,5-dimethyl-1-[3-(methylsulfanyl)phenyl]-1H-pyrrol-3-yl}ethan-1-one] | 12.8125 |
| Cc1cc(C(=O)CCl)c(C)n1-c1ccc(C(C)(C)C)cc1 [10-N20, 1-[1-(4-tert-butylphenyl)-2,5-dimethyl-1H-pyrrol-3-yl]-2-chloroethan-1-one] | 101.875 |
| CC(Cl)C(=O)N(Cc1nnc(-c2ccccc2Cl)o1)C1CC1 (stereo not drawn) [5-B17, 2-chloro-N-{[5-(2-chlorophenyl)-1,3,4-oxadiazol-2-yl]methyl}-N-cyclopropylpropanamide] | 92.5319 |
| C=CC(=O)N1C[C@H](NC(C)=O)[C@@H](c2ccnn2C)C1 (racemic) [2-M16, rac-N-[(3R,4S)-4-(1-methyl-1H-pyrazol-5-yl)-1-(prop-2-enoyl)pyrrolidin-3-yl]acetamide] | 90.5135 |
| Cc1cc(C(=O)CCl)c(C)n1-c1ccc(Cl)c(C(F)(F)F)c1 [10-L18, 2-chloro-1-{1-[4-chloro-3-(trifluoromethyl)phenyl]-2,5-dimethyl-1H-pyrrol-3-yl}ethan-1-one] | 0.3125 |
| C=CC(=O)NC1CCN(c2nnnn2C)CC1 [3-G06, N-[1-(1-methyl-1H-1,2,3,4-tetrazol-5-yl)piperidin-4-yl]prop-2-enamide] | 85.677 |
| N#CC(=Cc1ccc(F)c(F)c1)C(=O)NC1CCCCC1 [9-J22, 2-cyano-N-cyclohexyl-3-(3,4-difluorophenyl)prop-2-enamide] | 94.0824 |
| CC(=O)c1ccc(NC(=O)CCl)cc1 [4-G07, N-(4-acetylphenyl)-2-chloroacetamide] | 93.7589 |
| CC(=O)N(C)Cc1ccc(C(=O)CCl)cc1 [10-H04, N-{[4-(2-chloroacetyl)phenyl]methyl}-N-methylacetamide] | 111.875 |
| CCNC(=O)C(C#N)=Cc1ccc(OC(F)F)cc1 [8-E05, 2-cyano-3-[4-(difluoromethoxy)phenyl]-N-ethylprop-2-enamide] | 113.527 |
| Cc1ccc(C=C(C#N)C(=O)NCc2ccco2)o1 [8-P19, 2-cyano-N-[(furan-2-yl)methyl]-3-(5-methylfuran-2-yl)prop-2-enamide] | 89.6266 |
| O=C(CCl)NCc1cc([N+](=O)[O-])ccc1O [4-A05, 2-chloro-N-[(2-hydroxy-5-nitrophenyl)methyl]acetamide] | 92.6155 |
| Cc1cc(C(=O)CCl)c(C)n1Cc1ccccc1Cl [10-P16, 2-chloro-1-{1-[(2-chlorophenyl)methyl]-2,5-dimethyl-1H-pyrrol-3-yl}ethan-1-one] | 127.813 |
| O=CN1CCc2cc(C(=O)CCl)ccc21 [10-K20, 5-(2-chloroacetyl)-2,3-dihydro-1H-indole-1-carbaldehyde] | 102.813 |
| N#CC(=Cc1cccc(O)c1)C(=O)NCCc1ccccc1 [8-N03, 2-cyano-3-(3-hydroxyphenyl)-N-(2-phenylethyl)prop-2-enamide] | 116.183 |
| Cc1cc(C(=O)CCl)c(C)n1-c1ccon1 [10-F06, 2-chloro-1-[2,5-dimethyl-1-(1,2-oxazol-3-yl)-1H-pyrrol-3-yl]ethan-1-one] | 106.875 |
| CC1CCN(C(=O)CCl)c2cc(C(F)(F)F)ccc2S1 (stereo not drawn) [5-J07, 2-chloro-1-[2-methyl-7-(trifluoromethyl)-2,3,4,5-tetrahydro-1,5-benzothiazepin-5-yl]ethan-1-one] | 106.011 |
| CC(=O)Nc1ccc(C(=O)CCl)cc1 [10-O12, N-[4-(2-chloroacetyl)phenyl]acetamide] | 6.875 |
| N#CC(=Cc1cc2ccccc2o1)C(=O)NCc1ccco1 [9-O08, 3-(1-benzofuran-2-yl)-2-cyano-N-[(furan-2-yl)methyl]prop-2-enamide] | 115.056 |
